High-throughput results as filed in PubChem.
In the library only some 2.9% were active in any assay of this set; here they are far more common.
ADAM17 inh: ADAM17 inhibitors, primary screen, biochemical, QFRET; Disintegrin and metalloproteinase domain-containing protein 17 (Homo sapiens), P78536; recombinant ADAM17, EDANS/DABCYL FRET peptide cleavage; inhibition, % at 6.95 µM; 0.83% of 370,000 active; AID 720648, 2013;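 active = inhibition above the mean of compounds lying between control limits plus 3 SD, set per campaign, cut at about 8.5% in these data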
Target sequence (P78536 215-824 limits assumed): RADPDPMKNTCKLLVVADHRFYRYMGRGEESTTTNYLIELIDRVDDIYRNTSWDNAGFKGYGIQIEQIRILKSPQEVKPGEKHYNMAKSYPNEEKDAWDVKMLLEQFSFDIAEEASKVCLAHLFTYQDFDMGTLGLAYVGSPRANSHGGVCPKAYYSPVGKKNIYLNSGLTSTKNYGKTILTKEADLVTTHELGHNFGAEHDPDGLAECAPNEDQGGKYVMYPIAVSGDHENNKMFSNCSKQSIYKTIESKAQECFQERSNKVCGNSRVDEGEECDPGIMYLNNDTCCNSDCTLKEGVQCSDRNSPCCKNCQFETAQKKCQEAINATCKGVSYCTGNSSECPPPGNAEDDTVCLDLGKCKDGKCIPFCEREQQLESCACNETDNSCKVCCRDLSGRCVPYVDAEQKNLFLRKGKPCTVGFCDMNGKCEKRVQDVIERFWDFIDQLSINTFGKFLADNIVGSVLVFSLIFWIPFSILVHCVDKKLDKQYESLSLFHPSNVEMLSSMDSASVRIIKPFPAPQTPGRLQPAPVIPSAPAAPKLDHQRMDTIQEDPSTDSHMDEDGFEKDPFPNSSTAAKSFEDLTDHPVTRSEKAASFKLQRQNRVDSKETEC
ADAM10 inh: human ADAM10 inhibitors, primary screen, biochemical, QFRET, HTS. inhibition, % at 7 µM. recombinant ADAM10, EDANS/DABCYL FRET peptide cleavage, 3 h. 0.62% of 370,000 active. Disintegrin and metalloproteinase domain-containing protein 10 (Homo sapiens), O14672;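 active = inhibition above a per-campaign cutoff equal to the mean of compounds falling between control-based bounds plus 3 SD, cut at about 20% in these data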
PLCg1 inh: PLC-gamma1 enzyme inhibitors, primary screen, biochemical, fluorescence, purified enzyme | 1-phosphatidylinositol 4,5-bisphosphate phosphodiesterase gamma-1 (Homo sapiens), P19174 | fluorogenic substrate | inhibition, % at 12.2 µM | 0.84% of 370,000 active; in the data active = inhibition above about 9.5%
KLK7 zymogen act: proKLK7 zymogen activators, primary screen, biochemical, fluorescence intensity; Kallikrein-7 (Homo sapiens), P49862; purified proKLK7, EDANS-DABCYL substrate fluorescence; 100% is mature enzyme control, 0% vehicle; activation, % at 7 µM; 0.9% of 370,000 active;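 active = activation above the mean of all tested compounds plus 3 SD, computed per campaign excluding outliers beyond control limits, cut at about 13% in these data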
PLCb3 inh: human PLC-beta3 inhibitors, primary screen, biochemical, fluorescence; 1-phosphatidylinositol 4,5-bisphosphate phosphodiesterase beta-3 (Homo sapiens), Q01970; 0.18% of 370,000 active; Purified PLC-beta3, fluorogenic substrate; inhibition, % at 12.2 µM; AID 720704, 2013; in the data active = inhibition above about 11%
KLK7 act conf: proKLK7 zymogen activators, confirmation, biochemical, fluorescence intensity, triplicate | shares compounds with KLK7 zymogen act | purified proKLK7, EDANS-DABCYL substrate fluorescence; scaled: vehicle 0, mature enzyme 100 | activation, % at 7 µM | 68% of 3,200 active;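 active = activation, as change over the incubation, above the mean of all tested compounds plus 3 SD, cut at about 13% in these data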
EDANS interfere: EDANS-DABCYL substrate optical interference, artefact control for kallikrein-7 zymogen activator project, biochemical, fluorescence intensity, high throughput | shares compounds with KLK7 zymogen act | no enzyme, 4 h; solvent 0%, active enzyme control 100% | activation, % at 7 µM | 80% of 3,200 active;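 active = activation above the all-compound mean plus 3 SD, ignoring values outside control-based bounds, cut at about 4.8% in these data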;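 note: value is the 4 h activation minus the activation read at time zero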
K7 EDANS ctr: counter-screen for kallikrein-7 activators: EDANS-DABCYL interference, dose response; EDANS-DABCYL peptide fluorescence interference, no enzyme; EC50, µM; 20% of 250 active; shares compounds with KLK7 zymogen act;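 active = compounds that raise the fluorescence signal in this interference counterscreen, with EC50 at or below 10 µM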;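 note: intact quenched peptide substrate alone read at 355 nm excitation and 520 nm emission; signal is fluorescence gain from T0 to T4 after four hours at room temperature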
Numbers stand for hits.

`COc1ccc(NC(=O)CN(C)C(=O)c2cccc(S(=O)(=O)N3CCN(c4ccc(F)cc4)CC3)c2)cc1` gave ADAM17 inh inactive, ADAM10 inh inactive, PLCg1 inh inactive, KLK7 zymogen act inactive and PLCb3 inh inactive.
CCCc1cc(=O)oc2c3c(cc(OCC(=O)N4CCC[C@H]4C(=O)O)c12)OC(C)(C)CC3 was read as ADAM17 inh inactive, ADAM10 inh inactive, PLCg1 inh inactive, KLK7 zymogen act 40, PLCb3 inh inactive, KLK7 act conf 48 and EDANS interfere 69.
O=c1c(-c2ccc3c(c2)OCCO3)coc2c(CN3CCOCC3)c(O)ccc12 was read as ADAM17 inh inactive, ADAM10 inh inactive, PLCg1 inh inactive, KLK7 zymogen act 13, PLCb3 inh inactive, KLK7 act conf 21 and EDANS interfere 19.
CCOC(=O)N1CCC(NC(=O)c2ccc3c(c2)N(CC)CCS3)CC1 was read as ADAM17 inh inactive, ADAM10 inh inactive, PLCg1 inh inactive, KLK7 zymogen act 27, PLCb3 inh inactive, KLK7 act conf inactive and EDANS interfere 5.2.
Screening CCN(CCC(=O)Nc1cc(OC)ccc1OC)Cc1ccccc1 returned ADAM17 inh inactive, ADAM10 inh inactive, PLCg1 inh inactive, KLK7 zymogen act inactive and PLCb3 inh inactive.
`COc1ccc(S(=O)(=O)Nc2cc(Cl)ccc2OC)cc1` gave ADAM17 inh inactive, ADAM10 inh inactive, PLCg1 inh inactive, KLK7 zymogen act inactive and PLCb3 inh inactive.
Screening COC(=O)[C@]12C[C@H](CC(=O)NCCc3ccccc3OC)C(=O)N(Cc3ccco3)C1=C[C@H](COCc1ccccc1)O[C@@H]2C returned ADAM17 inh inactive, ADAM10 inh inactive, PLCg1 inh inactive, KLK7 zymogen act inactive and PLCb3 inh inactive.
Screening C=CCn1c(=O)c(C#N)cc2c(=O)n3ccccc3nc21 returned ADAM17 inh inactive, ADAM10 inh inactive, PLCg1 inh inactive, KLK7 zymogen act 38.5, PLCb3 inh inactive, KLK7 act conf 67.4 and EDANS interfere 82.8.
`CC(C)(C)OC(=O)Nc1ccc([C@H](NC(=O)OC(C)(C)C)C(=O)OC(C)(C)C)cc1` gave ADAM17 inh inactive, ADAM10 inh inactive, PLCg1 inh inactive, KLK7 zymogen act inactive and PLCb3 inh inactive.
For COc1cccc2cccc(/C=N/n3cnnc3)c12 the results were ADAM17 inh inactive, ADAM10 inh inactive, PLCg1 inh inactive, KLK7 zymogen act 15, PLCb3 inh inactive, KLK7 act conf 15, EDANS interfere 10 and K7 EDANS ctr inactive.
Screening CCN(CC)CCNC(=O)c1cc(-c2ccco2)nc2ccccc12 returned ADAM17 inh inactive, ADAM10 inh inactive, PLCg1 inh inactive, KLK7 zymogen act 60.5, PLCb3 inh inactive, KLK7 act conf 57.2 and EDANS interfere 73.4.
For CCC(=O)Nc1ccc(/C(C)=N/NC(=O)c2c(Br)c(C)nn2C)cc1 the results were ADAM17 inh inactive, ADAM10 inh inactive, PLCg1 inh inactive, KLK7 zymogen act inactive and PLCb3 inh inactive.
COc1cccc2c(=O)c3c(cnn3C)n(C)c12 was read as ADAM17 inh inactive, ADAM10 inh inactive, PLCg1 inh inactive, KLK7 zymogen act 49.4, PLCb3 inh inactive, KLK7 act conf 67.8 and EDANS interfere 67.3.
